From PubChem BioAssay
Sampled rows, rich in hits. Any-hit rate of the full collection: about 1.8%.
Mtb hypoxia rep: Mtb hypoxia fluorescent reporter inhibition. M. tuberculosis hypoxia-regulated fluorescent reporter, fluorescence. AID 1159583. fluorescence inhibition, % (concentration not given with the values). actives 0.1% (n = 300,000); in the data active = fluorescence inhibition mostly above about 23%, no sharp cut-off; inactive = mostly below about 17%
Sa ugtP lethal: compounds lethal to S. aureus RN4220 ugtP deletion mutant; AID 1259309; OD600 growth, 16 h; actives 0.54% (n = 330,000); growth inhibition, % (no concentration beside the values); in the data active = growth inhibition above about 68%
PfHsp40 rescue: restores yeast growth despite PfHsp40 toxicity; actives 0.68% (n = 340,000); growth rescue, % at 12.5 µM; S. cerevisiae expressing PfHsp40, growth rescue, ATP luminescence; AID 504582; in the data active = growth rescue above about 28%, passing the limit was not always enough;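 note: yeast W303a lacking pdr1 and pdr3 grown in galactose medium; growth measured after three days at 30 °C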
VHR inh abs: inhibitors of human VHR1 phosphatase (DUSP3) | AID 1654 | inhibition, % at 13.3 µM | actives 0.52% (n = 290,000) | recombinant VHR phosphatase, pNPP absorbance | P51452; in the data active = inhibition above about 50%
Target sequence (P51452 whole entry, looked up): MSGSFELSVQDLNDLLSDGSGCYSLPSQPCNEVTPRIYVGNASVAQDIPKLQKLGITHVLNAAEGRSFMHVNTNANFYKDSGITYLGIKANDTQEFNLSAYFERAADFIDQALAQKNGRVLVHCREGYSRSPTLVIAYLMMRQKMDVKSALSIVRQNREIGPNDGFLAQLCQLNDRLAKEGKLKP
SSB-PriA inh: inhibitors of Klebsiella pneumoniae PriA binding to SSB C-terminal tail | AlphaScreen SSBct-PriA binding, biotinylated peptide | actives 0.6% (n = 430,000) | inhibition, % at 33 µM; in the data active = inhibition mostly above about 37%, no sharp cut-off; inactive = mostly below about 20%
RN4220 kill: S. aureus RN4220 growth inhibition; OD600, 16 h; inhibition, % (concentration not given with the values); actives 0.33% (n = 330,000); in the data active = inhibition above about 85%
Hits are given with their value; - = inactive; . = no result shown; ! = a repeat was not active.

SMILES	Mtb hypoxia rep	Sa ugtP lethal	PfHsp40 rescue	VHR inh abs	SSB-PriA inh	RN4220 kill
Cc1cccnc1NC(=S)NCCc1ccccc1	-	-	60	-	-	-
CCCC(=O)Nc1sc(C)c(-c2ccc(OC)cc2)c1C#N	-	-	-	-	-	-
CC(C)(C)c1ccc(NC(=O)CCSc2ccc3ccccc3n2)cc1	.	.	.	.	-	.
OCCCNC(=S)Nc1ccc2nccnc2c1	-	-	-	-	-	-
O=C(OCc1ccccc1F)c1cc2ccccc2cc1O	-	87	-	-	-	-
Nc1ccccc1-n1ccnc1	.	.	.	.	-	.
COC(=O)C1=C(C(=O)OC)C2OC1c1cc3ccccc3cc12	.	.	71	.	-	.
O=C(c1cc(=O)[nH]c(=O)[nH]1)N1CCCCC(c2ccc(F)cc2)C1 (stereo unspecified)	.	.	.	.	-	.
Cn1c(SCC(=O)Nc2ccc3nc(SCC(=O)N4CCCC4)sc3c2)nnc1-c1ccc(N)cc1	-	-	-	52	-	-
N=C1SCC(=O)N1c1ncc(Cc2ccccc2Cl)s1	-	-	-	-	-	92.6
COc1ccc(OC)c(Nc2nc(CC(=O)NCc3cccnc3)cs2)c1	.	.	.	.	-	.
COc1ccc(N(C(=O)c2cccnc2)S(=O)(=O)c2ccc(F)cc2)cc1	.	-	-	52.8	-	-
CCCCC(=O)NC(c1ccccc1)c1ccc2cccnc2c1O (stereo unspecified)	.	.	-	-	-	.
Cc1cccc(NC(=O)NC(C)CCc2ccccc2)c1 (stereo unspecified)	-	-	-	-	-	-
CCn1nc(C(=O)Nc2cccc(S(=O)(=O)N3CCCC3)c2)c2ccccc2c1=O	23	-	-	.	-	-
COc1ccc(C)c2sc(N(C[C@H]3CCCO3)C(=O)C3CCN(S(C)(=O)=O)CC3)nc12	.	.	.	.	-	.
CCCCCc1nc2c(c(=O)c3ccccc3n2C)c(=O)n1C1CCCCCC1	-	100.2	-	-	-	98.9
CSc1nc2ccc(NC(=O)c3cccs3)cc2s1	-	-	158	.	-	-
Cn1c(=O)oc2cc(S(=O)(=O)NCCc3ccccc3)ccc21	-	-	-	57	-	-
COc1cccc(C(=O)Nc2nc(CN3CCc4ccccc4C3)cs2)c1OC	.	.	.	.	-	.
O=S(=O)(NC1CC(NS(=O)(=O)OCC(Cl)(Cl)Cl)C2CCCCC12)OCC(Cl)(Cl)Cl (stereo unspecified)	-	95.1	-	-	-	100.8
O=C(Cc1ccccc1Cl)N1CCC[C@H](Cc2nc(-c3ccsc3)no2)C1	.	.	.	.	-	.
O=C1/C(=C/c2ccc(Cl)cc2)Oc2cc(O)ccc21	.	.	.	.	-	.
Cc1ccc(CSCC(=O)NN=Cc2cccc(OC3CSC3)c2)cc1	-	-	.	.	-	-
Cc1ccc(OCc2n[nH]c(=S)n2-c2ccc(Br)cc2)cc1	-	-	-	58	-	-
SMILES	Mtb hypoxia rep	Sa ugtP lethal	PfHsp40 rescue	VHR inh abs	SSB-PriA inh	RN4220 kill
COc1ccccc1C(=O)NC(=S)NNC(=O)c1sc2ccccc2c1Cl	-	98	-	-	-	100
Cc1ccc(-n2c(C)cc(=O)cc2C)cc1	.	.	.	.	-	.
COc1ccc(OC)c(Nc2nc(CC(=O)O)cs2)c1	.	.	.	.	-	.
C=CCC1c2cccc(C(=O)O)c2C(=O)N1c1ccc(Cl)cc1 (stereo unspecified)	-	-	133	-	-	-
CCOc1cc(C)c(Cl)cc1S(=O)(=O)N1CCN=C1c1ccccc1	.	.	.	.	-	.
Cc1[nH]n(-c2ccc(Br)cc2)c(=O)c1C=NNC(=O)c1ccccc1	-	97	.	.	-	94
CCCCCn1c(NS(=O)(=O)c2ccc(F)cc2)c(S(=O)(=O)c2ccc(C)cc2)c2nc3ccccc3nc21	.	.	.	.	-	.
O=C(NCC(c1ccc(F)cc1)N1CCOCC1)c1cccc(Br)c1 (stereo unspecified)	-	-	-	-	42	-
O=C(CSc1ncnc2sc3c(c12)CCC3)Nc1nsc(-c2ccccc2)n1	.	.	.	.	-	.
O=C(CCNC(=O)c1ccccc1Cl)Nc1ccc(Cl)c(C(F)(F)F)c1	-	-	-	-	-	-
NS(=O)(=O)c1ccc(-c2ccc(C=NNC(=O)c3ccc([N+](=O)[O-])cc3)o2)cc1	-	-	.	.	.	-
Cc1ccc2sc(N(CCN(C)C)C(=O)c3ccc4ccccc4c3)nc2c1C	-	-	-	-	45!	-
Cc1cc(-c2ccc(S(=O)(=O)NCc3ccc(F)cc3)cc2)on1	-	-	-	-	-	-
O=C(CSc1nccn1Cc1cccs1)Nc1cccc(Cl)c1	.	.	.	.	-	.
CCCCN(C)S(=O)(=O)c1ccc(C(=O)Nc2nnc(-c3cccs3)o2)cc1	.	97	.	-	.	104
CC1CC(C)CN(c2oc(-c3ccccc3F)nc2C#N)C1 (stereo unspecified)	-	-	-	-	50	-
O=C(Cc1ccc(F)cc1)Nc1nc(-c2cc3ccccc3o2)cs1	.	.	.	.	-	.
CC(C)Cn1nc(C(=O)Nc2cccc(S(=O)(=O)N3CCCC3)c2)c2ccccc2c1=O	-	-	-	.	-	-
CCC(C(=O)Nc1ccncc1)c1ccccc1 (stereo unspecified)	-	-	-	-	-	-
Cc1cc(C)cc(OCC(=O)N(C)CC(=O)Nc2ccc(Cl)c(C(F)(F)F)c2)c1	-	-	50.6	.	-	-
Cc1ccc(SCCc2cc[n+](CC(=O)c3ccccc3)cc2)cc1	-	-	-	-	-	-
CCCCC(=O)NC(c1cccc([N+](=O)[O-])c1)c1ccc2cccnc2c1O (stereo unspecified)	-	-	105	.	-	-
COC(=O)c1ccc(C)c(-n2c(N)c(C(=O)Nc3ccccc3C)sc2=S)c1	.	.	.	.	39	.
O=C(c1ccc2ncsc2c1)N1CCC(c2cccs2)CC1	.	.	.	.	-	.
COc1ccc(/C=C/C(=O)OCC(=O)NC2CCCC(C)C2C)c(OC)c1 (stereo unspecified)	-	85	-	.	-	-
SMILES	Mtb hypoxia rep	Sa ugtP lethal	PfHsp40 rescue	VHR inh abs	SSB-PriA inh	RN4220 kill
O=C(NN=Cc1cc(=O)[nH]c(=O)[nH]1)c1ccncc1	.	.	30	.	-	.
CSCc1ccc(C(=O)Nc2nc(-c3ccccn3)cs2)cc1	.	.	.	.	114	.
Cc1cccc(-n2ncc3c(N)ncnc32)c1	.	-	-	-	-	-
NCc1nc(-c2ccccn2)n[nH]1	.	.	.	.	116	.
COc1ccc(C(NC(N)=O)c2ccccc2)cc1 (stereo unspecified)	-	-	73	-	-	-
O=C(CCNS(=O)(=O)c1ccccc1)N1CCN(c2ccccc2)CC1	.	.	53.8	-	-	.
Cc1cc(NC(=O)C(=O)NCCc2ccc3c(c2)CCCN3C)c2ccccc2n1	.	.	.	.	42	.
Cc1nnsc1C(=O)Nc1ccccc1Cc1nc(-c2cccs2)no1	.	.	.	.	-	.
